Inconclusive results are not listed. Where a call stands in place of a potency, no number is given. Active and inactive are the calls of the source. Calls follow the shape of the dose curve; as a rule, active = well fitted inhibition curve with a large enough effect; inconclusive = small, poorly fitted or top-dose-only effect; inactive = flat fitted curve, though single readings scatter.
Test system: Zika virus NS2B-NS3 protease
Test: Primary screen GU AMC qHTS for Zika virus inhibitors (AID 1347154); also: nearly all actives have a fitted effect of over 70% in size
Conditions: Zika NS2B-NS3 unlinked protease, AMC fluorogenic substrate; series mostly up to 54.1 µM
Procedure, shortened: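 Unlinked Zika NS2B hydrophilic domain–NS3 protease complex at 25 nM in 10 mM Tris-HCl pH 8.0, 0.01% Tween 20, with an AMC peptide substrate. Fluorescence change (340/450 nm) over 15 min at room temperature, normalized to controls, fitted to 4-parameter Hill.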

SMILES	Potency
Oc1ccccc1C=NCc1ccccc1	inactive
CC[C@H](c1ccc(O)cc1)[C@@H](CC)c1ccc(O)cc1	inactive
OC(C#CCN1CCCC1)(c1ccccc1)c1ccccc1	inactive
CC(=O)NCCCCCC(=O)O	inactive
COc1cc(O)c(C(=O)c2ccccc2)cc1S(=O)(=O)O	inactive
CCCCNc1ccc(C(=O)OCCOCCOCCOCCOCCOCCOCCOCCOCCOC)cc1	inactive
O=C(N/N=C/c1ccc([N+](=O)[O-])o1)c1ccc(O)cc1	inactive
Cc1ccc2c(Br)cc(Br)c(O)c2n1	inactive
CN(C)CCOC(=O)C(c1ccccc1)C1(O)CCCC1 (centres undefined)	inactive
CCOc1ccccc1OCCN[C@H](C)Cc1ccc(OC)c(S(N)(=O)=O)c1	inactive
CC(C)(Cc1c[nH]c2ccccc12)NCC(O)COc1ccccc1C#N (centres undefined)	inactive
C[N+]1(CC2COC(c3ccccc3)(C3CCCCC3)O2)CCCCC1 (centres undefined)	inactive
CCOc1ccccc1C(N)=O	inactive
CCOC(=O)[C@@](C)(N)Cc1ccc(O)c(O)c1	inactive
Cc1cc(CC(=O)O)c(C)n1-c1ccc(Cl)cc1	inactive
CCCCCCCCCCCCCCC[C@H](O)[C@@H](N)CO	inactive
COc1ccc(/C=N/NC(=O)c2ccncc2)cc1OC	inactive
O=C(NC1CCN(CCc2c[nH]c3ccccc23)CC1)c1ccccc1	inactive
CN1CCC[C@@H]1CCO[C@](C)(c1ccccc1)c1ccc(Cl)cc1	inactive
CC(C)[C@@H]1CC[C@@H](C)CC1=O	inactive

SMILES	Potency
COc1cc(C)nc(-n2nc(C)cc2OC)n1	inactive
CN1CCN(c2cc3c(cc2F)c(=O)c(C(=O)O)cn3-c2ccc(F)cc2)CC1	inactive
CC(=O)OCC1=C(C(=O)O)N2C(=O)[C@@H](NC(=O)CSc3ccncc3)[C@H]2SC1	inactive
C[N+]1(C)CCC(=C(c2ccccc2)c2ccccc2)CC1	inactive
CCCCN1C[C@H](O)[C@@H](O)[C@H](O)[C@H]1CO	inactive
OCCOCCN1CCN(C2=Nc3ccccc3Sc3ccccc32)CC1	inactive
CO[C@]12C[C@@H](COC(=O)c3cncc(Br)c3)CN(C)[C@@H]1Cc1cn(C)c3cccc2c13	inactive
NCc1ccccc1Sc1ccccc1CO	inactive
Cc1ccc(-c2ncc(Cl)cc2-c2ccc(S(C)(=O)=O)cc2)cn1	inactive
CC(C)Cc1ccc(CC(=O)O)cc1	inactive
CCCCCCCCCCCCSCCOCCO	inactive
CCN1CCCC(OC(=O)C(c2ccccc2)c2ccccc2)C1 (centres undefined)	inactive
C#C[C@]1(O)CC[C@H]2[C@@H]3CCC4=Cc5oncc5C[C@]4(C)[C@H]3CC[C@@]21C	inactive
OC[C@H]1O[C@@H]2O[C@H]3[C@H](O)[C@@H](O)[C@@H](O[C@H]4[C@H](O)[C@@H](O)[C@@H](O[C@H]5[C@H](O)[C@@H](O)[C@@H](O[C@H]6[C@H](O)[C@@H](O)[C@@H](O[C@H]7[C@H](O)[C@@H](O)[C@@H](O[C@H]8[C@H](O)[C@@H](O)[C@@H](O[C@H]1[C@H](O)[C@H]2O)O[C@@H]8CO)O[C@@H]7CO)O[C@@H]6CO)O[C@@H]5CO)O[C@@H]4CO)O[C@@H]3CO	inactive
FC(F)(F)C(F)(F)C(F)(F)C(F)(F)C(F)(F)C(F)(F)C(F)(F)C(F)(F)Br	inactive
Nc1ccc(S(=O)(=O)Nc2cnc3ccccc3n2)cc1	inactive
CN(C)CCOC(c1ccc(Cl)cc1)c1ccccn1 (centres undefined)	inactive
Cc1cc(C)cc(OCC2CNC(=O)O2)c1 (centres undefined)	inactive
Cc1c(-c2ccccc2)oc2c(C(=O)OCCN3CCCCC3)cccc2c1=O	inactive

Source: PubChem BioAssay (NCATS)
